Assay [1] can be described thus: inhibitors of TNFa-induced NFkB p65 translocation, primary screen, imaging, HUVEC, MLSMR starter and 10KST1 sets (AID 438;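 active = inhibition above 20% together with a positive visual image hit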;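 also: compound added about 3h40 before a 20 min TNFalpha stimulation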;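 as to inhibition: signal is the nuclear over cytoplasmic p65 intensity ratio per well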). The settings on record: HUVEC TNFa-induced p65 nuclear translocation; cell count: measured here: nuclei count (cytotoxicity indicator), at 2.08 µM; inhibition: at 2 µM, stronger effect = higher value, 0% TNFa-plus-vehicle, 100% no-TNFa wells.
Assay [2] can be described thus: reduction of polyQ htt aggregates in cells – imaging, exon1htt(103Q)mCFP cells, high-content imaging, primary screen (AID 483;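 active = visual image review flags a hit and inhibition of aggregation exceeds 20%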;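 also: compound exposure lasted 3 days before fixation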;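 as to nuclei count: percent of the per-plate median nuclei count of sample wells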). Particulars: exon1htt(103Q)mCFP cell line, aggregate imaging, at 2 µM; inhibition of aggregation: stronger effect = higher value; nuclei count: measured here: cell count, toxicity.
The nature of assay [3]: endothelial E-selectin expression blockers – imaging, HUVEC, immunofluorescence, MLSMR starter and 10KST1 sets, primary screen (AID 487;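 active = visually confirmed hit in the image check and inhibition above 20%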;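 as to inhibition: signal is fraction of cell area covered by stained E-selectin grains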;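 as to nuclei count: 100% = median nuclei count of all wells on the same plate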). Particulars: HUVEC TNFalpha-induced E-selectin immunofluorescence imaging, at 2 µM; inhibition: stronger effect = higher value; nuclei count: measured here: cell number, toxicity.
A short description of assay [4]: Primary imaging screen for DUSP6 inhibitors that restore phospho-Erk in transfected HeLa cells, chemical complementation (AID 609;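 active = compounds giving at least 50% inhibition in the cell-based MKP-3 phosphatase rescue imaging test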;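 as to inhibition: phospho-Erk level distribution per well compared with pooled transfected vehicle control wells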). The settings on record: HeLa MKP-3 transfected, phospho-Erk imaging KS statistic, at 10 µM, cells stimulated with TPA for 15 min.
Assay [5] deals with Dual specificity protein phosphatase 6 (Homo sapiens) (UniProt Q16828). The assay is described as above. Particulars: HeLa MKP-3 transfected, phospho-Erk imaging KS statistic; at 10 µM; stronger effect = higher value; cells stimulated with TPA for 15 min.
Sequence of Dual specificity protein phosphatase 6 (Homo sapiens) (Q16828 whole entry, looked up): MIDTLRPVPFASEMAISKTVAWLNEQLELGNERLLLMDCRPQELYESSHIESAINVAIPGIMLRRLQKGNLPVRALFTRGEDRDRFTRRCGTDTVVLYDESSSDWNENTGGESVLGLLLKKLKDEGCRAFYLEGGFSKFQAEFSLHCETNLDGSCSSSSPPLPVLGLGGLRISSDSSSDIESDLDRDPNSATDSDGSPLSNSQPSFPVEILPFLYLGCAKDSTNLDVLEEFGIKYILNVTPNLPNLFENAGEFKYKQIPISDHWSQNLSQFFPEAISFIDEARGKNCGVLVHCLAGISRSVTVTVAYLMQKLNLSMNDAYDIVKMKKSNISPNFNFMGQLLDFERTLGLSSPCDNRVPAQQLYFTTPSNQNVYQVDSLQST
Assay [6] addresses Voltage-gated potassium channel subunit beta-2 (Rattus norvegicus) (UniProt P62483). The assay can be described thus: inhibitors of rat Kvbeta2 reductase activity – biochemical, NADPH fluorescence, primary screen (AID 622;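 active = fluorescence slope higher than the sample average by over 3 SD, cut at about -0.22 in these data, passing the limit was not always enough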;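 also: slope of raw intensity against log time taken from 70 to 1610 s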). The settings on record: recombinant KvBeta, 4-cyanobenzaldehyde reduction, at 10 µM, stronger effect = higher value.
Assay [7] has the same target. Briefly: enhancers of rat Kvbeta2 NADPH turnover – biochemical, NADPH fluorescence, primary screen (AID 623;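 active = NADPH fluorescence slope more negative than the mean of all samples by about 3 SD, 99.7% confidence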;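 also: fluorescence intensity change per second fitted from 20 to 320 s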). Particulars: Recombinant KvBeta, NADPH fluorescence decrease slope, 10 min; at 10 µM; stronger effect = lower value.
The target in assay [8] is Muscarinic acetylcholine receptor M4 (Homo sapiens) (UniProt P08173). Briefly: M4-linked GIRK flux change, two-sided – cell-based, HEK293 M4/GIRK, thallium flux, BTC-AM, M4 allosteric agonist project, primary screen (AID 625;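 active = fluorescence slope after compound addition differing from the mean of all tested samples at 99.7% confidence, mostly higher but some lower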;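 also: thallium influx through GIRK channels coupled to M4 in HEK293 cells with BTC-AM dye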). Particulars: at 10 µM, actives lie on both sides.
Sequence of Muscarinic acetylcholine receptor M4 (Homo sapiens) (P08173 whole entry, looked up): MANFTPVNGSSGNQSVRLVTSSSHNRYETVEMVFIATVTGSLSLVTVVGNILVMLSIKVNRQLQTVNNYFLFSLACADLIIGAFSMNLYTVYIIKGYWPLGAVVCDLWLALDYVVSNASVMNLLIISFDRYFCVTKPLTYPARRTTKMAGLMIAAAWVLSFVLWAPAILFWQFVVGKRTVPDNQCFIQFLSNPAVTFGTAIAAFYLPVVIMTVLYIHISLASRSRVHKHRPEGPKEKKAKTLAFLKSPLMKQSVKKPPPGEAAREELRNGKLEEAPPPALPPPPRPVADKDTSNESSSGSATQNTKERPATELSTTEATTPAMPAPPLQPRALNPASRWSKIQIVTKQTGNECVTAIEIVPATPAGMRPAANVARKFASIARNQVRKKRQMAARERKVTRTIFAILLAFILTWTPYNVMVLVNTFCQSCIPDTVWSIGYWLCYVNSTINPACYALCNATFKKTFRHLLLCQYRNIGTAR
Assay [9] is described as follows: inhibitors of larval lipid processing in zebrafish, primary screen, whole organism, PED6 fluorescence, gall bladder and intestine (AID 686;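 active = a full or partial loss of lipid-probe fluorescence in the fish gall bladder, intestine or both, judged by eye; inactive = no fluorescence loss, or compound toxic to the fish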;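 also: larvae 5 to 7 days old with five fish per well; signal comes from phospholipase A2 cleavage of quenched PED6 carried via bile; overnight exposure to compound and PED6 before scoring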). The settings on record: Zebrafish larvae PED6 lipid processing, fluorescence scoring; screened at 20 µM (by protocol).
A short description of assay [10]: loss of swimming-algae plug formation – whole organism, Chlamydomonas reinhardtii, WT vs cilia-less mutant, absorbance, 96-well, primary screen (AID 463189;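 active = inhibition at or above 50% relative to wild type and mutant plate controls; inactive = inhibition below 50%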;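 also: 0% = wild type cc124 cells in DMSO and 100% = ciliumless bld1 mutant cells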). Particulars: Chlamydomonas reinhardtii gravitaxis, OD600 absorbance, 2 days; at 10 µM; stronger effect = higher value.
The nature of assay [11]: blockers of RIG-like receptor reporter activation – cell-based, Sendai virus stimulus, luciferase, 10K MLSCN set, TLR/RLR signaling modifier project, primary screen (AID 602276;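 active = inhibition at or above 50% at 10 µM; inactive = inhibition below 50%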;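 also: firefly luciferase from ISG56 promoter only with Renilla not read in this screen; 0% = Sendai virus plus DMSO and 100% = medium plus DMSO without virus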). Particulars: HEK293 RL24 IRF3 luciferase reporter, at 10 µM, stronger effect = higher value.
Assay [12] can be described thus: TLR3 IRF3 reporter activation blockers – cell-based, poly I:C stimulus, luciferase, 10K MLSCN set, primary screen (AID 602277). The settings on record: HEK293-TLR3 RL24 IRF3 luciferase reporter, at 10 µM, stronger effect = higher value. In general terms: A reporter such as luciferase makes a cellular process visible.
[13] abbreviates: measured here: cell density z-score.
[14] abbreviates: measured here: nuclear c-Myc green intensity z-score.
The mark [15] stands for this setting: measured here: nuclear pErk red intensity z-score, stronger effect = higher value.

The record followed here is PubChem BioAssay.

Structures are written as SMILES. Activity calls are given as the source filed them.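 The calls were made as follows, unless noted: active = inhibition of the reporter signal at or above 50%; inactive = inhibition below 50%.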

Sequence of Voltage-gated potassium channel subunit beta-2 (Rattus norvegicus) (P62483 whole entry, looked up): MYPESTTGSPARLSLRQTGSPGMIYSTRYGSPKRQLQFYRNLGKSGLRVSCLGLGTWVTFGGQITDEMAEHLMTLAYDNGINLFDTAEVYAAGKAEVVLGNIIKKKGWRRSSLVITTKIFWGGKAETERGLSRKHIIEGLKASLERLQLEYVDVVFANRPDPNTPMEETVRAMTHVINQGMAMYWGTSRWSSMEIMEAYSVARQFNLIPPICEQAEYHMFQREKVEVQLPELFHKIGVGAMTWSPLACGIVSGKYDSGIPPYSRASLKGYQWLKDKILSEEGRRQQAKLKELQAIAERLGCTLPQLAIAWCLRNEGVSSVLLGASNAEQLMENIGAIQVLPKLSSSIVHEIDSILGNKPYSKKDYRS

Broadly, the inhibition is the change of the read-out against control, counted positive when it falls. With `N#C/C(C(=O)NCc1ccco1)=C1/SC(Cc2ccc(F)cc2)C(=O)N1c1ccccc1` (stereo not given), in [1], the cell count worked out at 598. The inhibition in assay [1] was 4.7% (inactive); in assay [3], -13.2% (inactive); in assay [5] it was -2.09% (inactive); in [10], -7.54% (inactive); in assay [11], 11.5% (inactive); in [12] it was 20.4% (inactive). Further, in assay [2], the inhibition of aggregation was -63.4% (inactive). The nuclei count came to 75.6% in assay [2] and 108% in [3]. In addition, the z-score in assay [4] (setting [13]) stood at 0.348; in assay [4] (setting [14]), 0.139; in assay [4] (setting [15]) it was 0.51. The fluorescence slope in [6] is -0.437 (inactive); in [8], 0.00419 (inactive). Moreover, in assay [7], the NADPH fluorescence slope was -2.8e-05 (inactive). In assay [9], the outcome is “inactive; toxic”.

Regarding `O=S(=O)(NCc1cccnc1)c1cccc2nsnc12`, the cell count in assay [1] amounted to 643. For the same compound, the inhibition is -2.6% (inactive) in [1]; -80.9% (inactive) in assay [3]; -3.97% (inactive) in assay [5]; -1.56% (inactive) in assay [10]; 15.1% (inactive) in [11]; 21.7% (inactive) in assay [12]. In addition, in [2], the inhibition of aggregation is -2.4% (inactive). For the same compound, the figures for the nuclei count in assay [2] and in assay [3] were 125% and 137%, respectively. The z-score was -0.856 in assay [4] (setting [13]), 1.61 in [4] (setting [14]) and 0.356 in assay [4] (setting [15]). The fluorescence slope in [6] was -0.482 (inactive); in assay [8], 0.00583 (inactive). Also, the NADPH fluorescence slope in [7] was -5e-05 (inactive). The compound was classed as inactive in assay [9].

On to `COc1ccc(/C(O)=C2/C(=O)C(=O)N(CCCN(C)C)C2c2ccco2)cc1Cl` (stereo not given), for which, in [1], the cell count is 697. Further, the inhibition is -3.7% (inactive) in [1]; -9% (inactive) in [3]; 6.04% (inactive) in assay [5]; 14.2% (inactive) in [10]; -5.81% (inactive) in assay [11]; -1.63% (inactive) in assay [12]. In addition, in [2], the inhibition of aggregation is -6.2% (inactive). Moreover, the nuclei count in [2] was found to be 110%; in [3], 134%. Besides, the z-score is 0.269 in assay [4] (setting [13]), -1.33 in [4] (setting [14]) and -0.259 in assay [4] (setting [15]). In addition, the fluorescence slope in assay [6] is -0.426 (inactive); in assay [8], 0.00515 (inactive). For the same compound, the NADPH fluorescence slope in [7] was -4.3e-05 (inactive). In assay [9], the compound was classed as inactive.

For the compound `O=C(NCc1cccnc1)c1ccc(=O)oc1`, the cell count in assay [1] amounted to 649. Also, the inhibition in assay [1] is -2% (inactive); in assay [3], 43% (inactive); in assay [5], 4.37% (inactive); in [10], 18.7% (inactive); in [11] it was 10.2% (inactive); in assay [12] it was 11.5% (inactive). The inhibition of aggregation in [2] is -18.7% (inactive). The nuclei count in [2] came to 103%; in assay [3] it was 110%. Moreover, the z-score in [4] (setting [13]) is -0.741; in assay [4] (setting [14]), 1.41; in assay [4] (setting [15]), -1.58. Besides, the fluorescence slope in assay [6] was -0.496 (inactive); in assay [8] it was 0.00411 (inactive). The NADPH fluorescence slope in assay [7] is -4.3e-05 (inactive). Further, the result in [9] was inactive.

Take `CN(CC(O)COc1ccc(OCC(O)CN(C)C2CCCCC2)cc1)C1CCCCC1` (stereo not given): the cell count in assay [1] was determined as 605. For the same compound, the inhibition in assay [1] is -1.3% (inactive); in assay [3], -149% (inactive); in assay [5] it was 11.3% (inactive); in [10], 3.04% (inactive); in [11] it was -47.8% (inactive); in assay [12], 52.7% (active). Besides, the inhibition of aggregation in assay [2] is -434% (inactive). Besides, the nuclei count in [2] was determined as 67%; in assay [3], 120%. The z-score was -0.395 in [4] (setting [13]), 0.402 in [4] (setting [14]) and 1.26 in assay [4] (setting [15]). The fluorescence slope in assay [6] was -0.384 (inactive); in [8] it was 0.00666 (inactive). The NADPH fluorescence slope in assay [7] is -3e-05 (inactive). Further, in assay [9], the compound was called inactive.
